The values below come from PubChem BioAssay (Tox21).

The structures appear in SMILES notation. Results filed as inconclusive are left out. Active and inactive are the calls of the source. Calls follow the shape of the dose curve; as a rule, active = well fitted curve in the direction sought with a large enough effect in the repeat runs; inconclusive = weak or mixed curves; inactive = no such curve, though single readings can be large; an effect the other way counts as inactive or inconclusive.

A short description of assay [1]: qHTS assay to identify small molecule antagonists of the retinoid acid receptor (RAR) signaling pathway - cell viability counter screen (AID 1159551). Also: nearly all actives have a fitted effect of over 35% in size. Also: potency is read from the fitted curve at half-maximal effect. Put shortly:
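C3RL4 RARE-luciferase cells, 1,000/well, incubated overnight, then dosed with compound plus 1 uM retinol (final). After 6 hr at 37 C, viability read by CellTiter-Glo ATP luminescence following 30 min at room temperature.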
(qHTS replaces the single test concentration by a dilution series.)

A short description of assay [2]: qHTS assay to identify small molecule antagonists of the estrogen related receptor (ERR) signaling pathway from Tox21 library - cell viability counter screen (AID 1224834). Also: nearly all actives have a fitted effect of over 30% in size. Also: potency is read from the fitted curve at half-maximal effect. Put shortly: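 ERR reporter cells, 2,000 per well, rested 6 h, then exposed to compound in DMSO for 17.5 hours at 37 C. Viability read as fluorescence after 30 min with CellTiter-Fluor.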
Assay [3] can be described thus: qHTS assay to identify small molecule agonists of the retinoic acid receptor (RAR) signaling pathway (AID 1159553). Put shortly: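 C3RL4 RARE-luciferase cells were seeded at 1,000/well and grown overnight at 37 C, then exposed to compounds for 6 hr at 37 C, 5% CO2. Luciferase reagent was added and luminescence was read after 30 min at room temperature.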
Assay [4] can be described thus: qHTS assay to identify small molecule antagonists of the retinoic acid receptor (RAR) signaling pathway (AID 1159552; also: nearly all actives have a fitted effect of over 50% in size). Put shortly:
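C3RL4 RARE-luc cells, overnight plating; retinol 1 uM final added right after compound; 6 hr 37 C; luciferase read at 30 min RT.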

A short description of assay [5]: qHTS assay to identify small molecule antagonists of the estrogen related receptor (ERR) signaling pathway - cell viability counter screen (AID 1224818). Also: series mostly up to about 46 µM. The procedure, abridged: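 ERR cells, 2,000 per well, compound added after 6 h and incubated 17.5 h at 37 C. Viability read by CellTiter-Fluor fluorescence after a further 30 min at 37 C.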
A short description of assay [6]: qHTS assay to identify small molecule antagonists of the estrogen related receptor signaling pathway with the pleiotropic PPARgamma coactivator (PGC) cell viability counter screen (AID 1224822; also: series mostly up to about 46 µM). Put shortly: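 PGC/ERR cells rested 6 h, then compound-treated 17.5 h at 37 C. CellTiter-Fluor added for 30 min at 37 C, viability measured by fluorescence intensity.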

On to `O=C(O)CCCCCCC(=O)O`, for which the Potency entry in assay [1] and in assay [2] was “inactive” each time.

As for `CC(C)(C)c1cc(/C=C2\SC(=N)NC2=O)cc(C(C)(C)C)c1O`, the Potency entry in assay [1] and in assay [3] was “inactive” in each case. Further, in assay [2], the Potency was 61.1 µM (active).

Consider `COC(=O)C1=C(C)NC(C)=C(C(=O)OCCCN2CCC(c3ccccc3)(c3ccccc3)CC2)C1c1cccc([N+](=O)[O-])c1` (stereo not drawn), for which the Potency result in assay [1] and in assay [3] was “inactive” throughout. In assay [2], the Potency was 21.1 µM (active).

As to `CC(C(O)c1ccccc1)N(C)CCOC(c1ccccc1)c1ccccc1` (stereo not drawn), the Potency entry in assay [1] was “inactive”. For the same compound, the Potency in assay [2] was 29.8 µM (active).

On to `C=C[C@](C)(O)CC[C@@H]1[C@@]2(C)CCCC(C)(C)[C@@H]2CC[C@@]1(C)O`, for which the Potency in assay [1] and in assay [2] was 61.1 µM (active) throughout.

On to `CN(C)CCN1CCOCC1`, for which the Potency result in assay [1], in assay [4] and in assay [2] was “inactive” each time.

On to `CN(C)CCCN1c2ccccc2CCc2ccccc21`, for which the Potency result in assay [1], in assay [5] and in assay [6] was “inactive” each time.

`CC(C)N=C(N)/N=C(\N)Nc1ccc(Cl)cc1`: the Potency result in assay [1] and in assay [3] was “inactive” throughout.

Regarding `CC(=O)Oc1ccc(C2(c3ccc(OC(C)=O)cc3)C(=O)Nc3ccccc32)cc1`, the Potency result in assay [1] and in assay [2] was “inactive” in each case.

As to `CC(=O)Nc1ccc(O)cc1`, the Potency entry in assay [1] and in assay [2] was “inactive” throughout.

`CCCCOc1ccc(C(=O)CCN2CCCCC2)cc1`: the Potency result in assay [1] and in assay [2] was “inactive” throughout.

Take `C1CC(COCC2CO2)CCC1COCC1CO1` (stereo not drawn): the Potency result in assay [1] and in assay [2] was “inactive” in each case.

For `NCCCC(O)(P(=O)(O)O)P(=O)(O)O`, the Potency entry in assay [1] and in assay [2] was “inactive” in each case.

Regarding `Nc1cc(Cl)c([N+](=O)[O-])cc1O`, the Potency result in assay [1] and in assay [3] was “inactive” in each case. In assay [2], the Potency was 54 µM (active).

Turning to `CCCCCCCCCCCCCCNCCO`, the Potency entry in assay [1] and in assay [2] was “inactive” each time.

With `CC(CN(C)C)CN1c2ccccc2CCc2ccccc21` (stereo not drawn), the Potency result in assay [1], in assay [5] and in assay [6] was “inactive” throughout.
